# Experimental data: the supplement of paper PMC10849652
# Targets with a hit are over-represented here; the source holds about 8,800 in all. About 0.5% of all pairs of compound and target were hits. Values without a mark were called inactive.
# Legend:
# Experiment in all cases: log2 fold change, soluble protein after heating vs DMSO (PISA); higher = thermal stabilisation; K562 lysate, 10 uM; active = over 0.2 and 3.5 SD of the protein, either way, in both replicates (recomputed)
# nilotinib = compound: Cc1cn(-c2cc(NC(=O)c3ccc(C)c(Nc4nccc(-c5cccnc5)n4)c3)cc(C(F)(F)F)c2)cn1 [nilotinib]
# How it was run: (§1)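 Pellets of K562 cells were dounce-homogenised in PBS pH 7.4 with 1 mM MgCl2, and the crude extract was held at 1 mg/mL protein for a 30 min treatment with 10 μM compound. Aliquots were heated for 3 min over 48°C-58°C and pooled before NP-40 was added to 0.5% at 4°C. The supernatant from 21,000xg for 90 min was quantified by TMTpro 16plex LC-MS/MS with channel sums equalised. Values are reported from duplicates as log-two fold change in thermal stability relative to solvent controls.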
# [1] = compound: Cc1nc(Nc2n[nH]c3c2CN(C(=O)N[C@H](CN(C)C)c2ccccc2)C3(C)C)c2sccc2n1
# How it was run: as §1
# dasatinib = compound: Cc1nc(Nc2ncc(C(=O)Nc3c(C)cccc3Cl)s2)cc(N2CCN(CCO)CC2)n1 [dasatinib]
# How it was run: as §1
# [2] = compound: Cc1ncc(-c2ccnc(Nc3ccc(S(C)(=O)=O)cc3)n2)n1C(C)C
# How it was run: as §1
# [3] = compound: Cn1cc(-c2ccc3c(c2)CCN3C(=O)Cc2cccc(C(F)(F)F)c2)c2c(N)ncnc21
# How it was run: as §1
# quisinostat = compound: Cn1cc(CNCC2CCN(c3ncc(C(=O)NO)cn3)CC2)c2ccccc21 [quisinostat]
# How it was run: as §1
# tipifarnib = compound: Cn1cncc1[C@@](N)(c1ccc(Cl)cc1)c1ccc2c(c1)c(-c1cccc(Cl)c1)cc(=O)n2C [tipifarnib]
# How it was run: as §1
# [4] = compound: NC(=O)Nc1cc(-c2cccc(F)c2)sc1C(=O)N[C@H]1CCCNC1
# How it was run: as §1
# [5] = compound: NC(=O)c1cnc(N[C@@H]2CCCC[C@@H]2N)nc1Nc1cccc(-n2nccn2)c1
# How it was run: as §1
# [6] = compound: NC1(c2ccc(-c3nc4ccn5c(=O)[nH]nc5c4cc3-c3ccccc3)cc2)CCC1
# How it was run: as §1
# [7] = compound: NCC(=O)Nc1ccc(-n2nc(C(F)(F)F)cc2-c2ccc3c(ccc4ccccc43)c2)cc1
# How it was run: as §1
# vorinostat = compound: O=C(CCCCCCC(=O)Nc1ccccc1)NO [vorinostat]
# How it was run: as §1
# silmitasertib = compound: O=C(O)c1ccc2c(c1)nc(Nc1cccc(Cl)c1)c1ccncc12 [silmitasertib]
# How it was run: as §1
# [8] = compound: O=C1NC(=O)C(c2cnc3ccccn23)=C1c1cn2c3c(cc(F)cc13)CN(C(=O)N1CCCCC1)CC2
# How it was run: as §1
# entospletinib = compound: c1cn2cc(-c3ccc4cn[nH]c4c3)nc(Nc3ccc(N4CCOCC4)cc3)c2n1 [entospletinib]
# How it was run: as §1
# Sequence of UniProt P28838 (P28838 whole entry, looked up): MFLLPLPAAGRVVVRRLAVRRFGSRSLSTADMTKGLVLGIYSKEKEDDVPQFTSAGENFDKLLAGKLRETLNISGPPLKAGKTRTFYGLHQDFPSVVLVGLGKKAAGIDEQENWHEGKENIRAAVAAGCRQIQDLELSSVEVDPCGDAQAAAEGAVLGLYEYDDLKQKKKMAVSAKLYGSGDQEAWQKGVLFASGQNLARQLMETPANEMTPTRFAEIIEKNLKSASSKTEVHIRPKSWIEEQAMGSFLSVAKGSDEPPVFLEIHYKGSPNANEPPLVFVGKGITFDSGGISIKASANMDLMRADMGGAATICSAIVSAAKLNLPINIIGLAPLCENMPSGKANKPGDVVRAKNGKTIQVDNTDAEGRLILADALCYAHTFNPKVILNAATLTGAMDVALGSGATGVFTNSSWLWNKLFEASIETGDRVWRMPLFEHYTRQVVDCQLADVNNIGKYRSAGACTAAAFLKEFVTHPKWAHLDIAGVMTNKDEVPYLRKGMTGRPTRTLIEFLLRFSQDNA
# Sequence of UniProt Q9Y250 (Q9Y250 whole entry, looked up): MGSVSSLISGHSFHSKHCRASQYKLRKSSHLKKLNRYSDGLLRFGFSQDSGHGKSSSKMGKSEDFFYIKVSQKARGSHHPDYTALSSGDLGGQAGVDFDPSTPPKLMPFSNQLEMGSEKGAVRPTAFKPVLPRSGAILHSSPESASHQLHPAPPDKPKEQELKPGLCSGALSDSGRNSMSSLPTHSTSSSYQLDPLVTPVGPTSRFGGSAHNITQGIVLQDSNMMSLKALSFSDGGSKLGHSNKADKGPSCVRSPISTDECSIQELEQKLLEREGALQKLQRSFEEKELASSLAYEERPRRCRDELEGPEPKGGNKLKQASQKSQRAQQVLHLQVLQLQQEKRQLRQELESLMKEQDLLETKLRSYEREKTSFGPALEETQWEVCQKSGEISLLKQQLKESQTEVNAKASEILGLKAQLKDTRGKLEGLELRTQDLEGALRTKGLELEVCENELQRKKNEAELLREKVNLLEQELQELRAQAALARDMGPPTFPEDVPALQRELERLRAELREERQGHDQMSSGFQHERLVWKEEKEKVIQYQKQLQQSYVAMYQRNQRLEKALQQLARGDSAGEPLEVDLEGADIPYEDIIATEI
# Sequence of UniProt Q15334 (Q15334 whole entry, looked up): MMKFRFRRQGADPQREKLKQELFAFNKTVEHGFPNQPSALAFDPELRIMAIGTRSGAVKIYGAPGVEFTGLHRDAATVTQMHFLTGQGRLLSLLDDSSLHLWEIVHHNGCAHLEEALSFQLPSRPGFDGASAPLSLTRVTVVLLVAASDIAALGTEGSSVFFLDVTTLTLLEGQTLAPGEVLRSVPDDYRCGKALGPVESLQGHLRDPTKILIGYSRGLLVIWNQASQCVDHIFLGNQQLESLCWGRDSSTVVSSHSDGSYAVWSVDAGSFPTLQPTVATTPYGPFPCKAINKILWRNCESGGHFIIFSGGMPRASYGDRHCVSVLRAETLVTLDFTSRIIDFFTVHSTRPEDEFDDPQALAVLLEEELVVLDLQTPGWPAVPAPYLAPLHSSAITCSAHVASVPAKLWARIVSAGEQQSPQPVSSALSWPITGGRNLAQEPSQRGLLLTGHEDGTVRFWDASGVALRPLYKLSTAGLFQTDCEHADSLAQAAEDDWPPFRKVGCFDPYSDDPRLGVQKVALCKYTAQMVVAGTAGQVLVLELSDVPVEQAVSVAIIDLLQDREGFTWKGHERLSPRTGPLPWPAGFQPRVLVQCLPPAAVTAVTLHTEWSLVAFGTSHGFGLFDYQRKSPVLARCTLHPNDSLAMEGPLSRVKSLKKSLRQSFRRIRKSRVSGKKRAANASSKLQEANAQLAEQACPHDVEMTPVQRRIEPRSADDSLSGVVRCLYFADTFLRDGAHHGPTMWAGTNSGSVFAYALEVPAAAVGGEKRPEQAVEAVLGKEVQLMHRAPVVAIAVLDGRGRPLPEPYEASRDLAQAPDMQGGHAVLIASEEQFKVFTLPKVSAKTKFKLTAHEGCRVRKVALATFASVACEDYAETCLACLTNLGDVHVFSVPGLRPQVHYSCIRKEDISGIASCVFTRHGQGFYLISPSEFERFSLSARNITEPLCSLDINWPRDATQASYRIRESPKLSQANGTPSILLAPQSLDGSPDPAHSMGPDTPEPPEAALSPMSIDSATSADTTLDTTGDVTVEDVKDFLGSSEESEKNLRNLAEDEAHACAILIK
# Sequence of UniProt Q8IYU8 (Q8IYU8 whole entry, looked up): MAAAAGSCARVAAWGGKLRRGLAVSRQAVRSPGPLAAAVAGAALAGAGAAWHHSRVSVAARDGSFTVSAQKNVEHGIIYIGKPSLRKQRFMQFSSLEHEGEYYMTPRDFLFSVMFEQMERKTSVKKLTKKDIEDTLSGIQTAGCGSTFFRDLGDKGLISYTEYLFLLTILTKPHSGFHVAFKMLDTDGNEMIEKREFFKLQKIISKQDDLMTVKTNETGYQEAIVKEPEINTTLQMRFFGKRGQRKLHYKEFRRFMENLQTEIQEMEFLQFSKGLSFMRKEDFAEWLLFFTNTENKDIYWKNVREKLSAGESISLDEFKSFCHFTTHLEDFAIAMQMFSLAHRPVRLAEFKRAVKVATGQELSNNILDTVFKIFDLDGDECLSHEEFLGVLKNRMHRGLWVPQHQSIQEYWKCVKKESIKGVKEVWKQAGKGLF
# Sequence of UniProt P49137 (P49137 whole entry, looked up): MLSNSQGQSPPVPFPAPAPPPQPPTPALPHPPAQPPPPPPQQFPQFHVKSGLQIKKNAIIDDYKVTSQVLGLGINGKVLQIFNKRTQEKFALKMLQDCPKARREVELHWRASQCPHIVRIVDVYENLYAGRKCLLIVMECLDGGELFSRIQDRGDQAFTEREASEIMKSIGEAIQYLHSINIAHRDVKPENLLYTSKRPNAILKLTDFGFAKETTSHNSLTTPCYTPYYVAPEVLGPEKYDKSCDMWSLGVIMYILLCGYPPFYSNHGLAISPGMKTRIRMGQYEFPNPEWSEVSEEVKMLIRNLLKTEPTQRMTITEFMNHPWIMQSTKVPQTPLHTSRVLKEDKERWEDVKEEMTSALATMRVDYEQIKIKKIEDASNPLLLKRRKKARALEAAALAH
# Sequence of UniProt Q8NF37 (Q8NF37 whole entry, looked up): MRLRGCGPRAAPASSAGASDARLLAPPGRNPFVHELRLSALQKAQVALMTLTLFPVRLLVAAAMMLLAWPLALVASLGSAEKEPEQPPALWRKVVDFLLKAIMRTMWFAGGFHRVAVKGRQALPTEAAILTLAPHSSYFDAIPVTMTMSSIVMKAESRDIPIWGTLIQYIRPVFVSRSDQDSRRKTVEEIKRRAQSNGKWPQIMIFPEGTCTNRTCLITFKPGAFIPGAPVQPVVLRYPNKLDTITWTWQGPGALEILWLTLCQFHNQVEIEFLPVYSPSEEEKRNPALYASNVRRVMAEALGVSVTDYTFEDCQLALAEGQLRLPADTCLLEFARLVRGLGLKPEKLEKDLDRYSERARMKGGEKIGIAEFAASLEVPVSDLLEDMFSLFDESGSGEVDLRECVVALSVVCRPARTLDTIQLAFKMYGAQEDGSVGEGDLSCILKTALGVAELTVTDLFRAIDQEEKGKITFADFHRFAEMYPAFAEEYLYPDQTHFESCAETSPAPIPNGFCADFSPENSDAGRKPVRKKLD
# Sequence of UniProt O14880 (O14880 whole entry, looked up): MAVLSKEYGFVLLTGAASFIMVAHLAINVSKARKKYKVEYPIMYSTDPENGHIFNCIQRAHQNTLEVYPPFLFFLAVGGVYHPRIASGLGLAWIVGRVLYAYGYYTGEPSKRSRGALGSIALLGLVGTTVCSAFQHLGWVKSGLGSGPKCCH
# Sequence of UniProt Q9Y6X9 (Q9Y6X9 whole entry, looked up): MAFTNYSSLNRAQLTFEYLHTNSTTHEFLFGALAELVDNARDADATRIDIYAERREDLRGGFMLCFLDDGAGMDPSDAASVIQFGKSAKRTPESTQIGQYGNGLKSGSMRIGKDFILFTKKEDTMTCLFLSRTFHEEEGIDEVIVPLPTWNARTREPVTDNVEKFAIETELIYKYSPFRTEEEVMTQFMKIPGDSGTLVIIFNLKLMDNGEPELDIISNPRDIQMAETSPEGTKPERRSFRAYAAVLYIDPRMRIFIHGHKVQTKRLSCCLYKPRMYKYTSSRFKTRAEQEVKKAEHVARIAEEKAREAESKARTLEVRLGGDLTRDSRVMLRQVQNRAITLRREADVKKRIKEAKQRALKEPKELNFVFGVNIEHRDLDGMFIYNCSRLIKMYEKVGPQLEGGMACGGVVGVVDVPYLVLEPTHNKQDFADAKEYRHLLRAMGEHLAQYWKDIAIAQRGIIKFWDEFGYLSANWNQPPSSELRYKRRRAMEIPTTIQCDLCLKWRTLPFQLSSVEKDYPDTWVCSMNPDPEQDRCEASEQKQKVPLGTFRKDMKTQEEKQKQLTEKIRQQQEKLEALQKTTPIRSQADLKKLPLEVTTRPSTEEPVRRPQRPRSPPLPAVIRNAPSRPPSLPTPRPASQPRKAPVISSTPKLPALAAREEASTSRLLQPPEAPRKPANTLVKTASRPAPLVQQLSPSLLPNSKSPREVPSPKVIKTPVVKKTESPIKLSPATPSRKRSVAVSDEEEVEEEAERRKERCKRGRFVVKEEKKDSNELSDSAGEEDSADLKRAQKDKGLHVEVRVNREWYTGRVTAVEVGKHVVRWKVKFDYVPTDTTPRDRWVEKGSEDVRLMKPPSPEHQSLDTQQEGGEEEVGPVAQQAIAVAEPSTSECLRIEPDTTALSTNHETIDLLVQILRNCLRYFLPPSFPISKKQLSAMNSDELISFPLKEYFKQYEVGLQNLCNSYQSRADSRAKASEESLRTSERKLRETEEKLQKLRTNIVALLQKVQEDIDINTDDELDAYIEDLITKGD
Target,log2 fold change (nilotinib),log2 fold change [1],log2 fold change (dasatinib),log2 fold change [2],log2 fold change [3],log2 fold change (quisinostat),log2 fold change (tipifarnib),log2 fold change [4],log2 fold change [5],log2 fold change [6],log2 fold change [7],log2 fold change (vorinostat),log2 fold change (silmitasertib),log2 fold change [8],log2 fold change (entospletinib)
MORC3 (UniProt Q14149),0.001,0.012,0.006,-0.015,0.046,-0.018,-0.01,0.037,-0.017,-0.004,0.008,-0.303 (active),-0.01,0.005,0.009
LLGL1 (UniProt Q15334),0,0.149,-0.011,0.052,0.016,-0.046,-0.077,0.159,0.053,0.075,0.078,-0.524 (active),0.077,-0.046,0.042
LRCH3 (UniProt Q96II8),-0.003,-0.029,-0.095,0.064,0.038,-0.16,-0.029,-0.005,0.011,-0.025,0.053,-0.535 (active),0.048,-0.03,-0.009
MGST3 (UniProt O14880),0.024,0.016,0.029,-0.019,-0.062,0.016,-0.014,0.009,-0.013,-0.031,-0.025,0.128,0,0.033,0.041
MICU2 (UniProt Q8IYU8),-0.052,0.02,-0.026,0.048,-0.015,-0.03,-0.043,0.07,0.105,-0.009,0.012,-0.179,0.031,-0.009,-0.089
MORC2 (UniProt Q9Y6X9),-0.012,-0.02,-0.046,0.006,0.051,-0.05,0.024,0.049,0.028,-0.001,0.014,-0.328 (active),0.103,-0.015,0.013
MARCHF6 (UniProt O60337),0.164,-0.024,-0.136,0.04,-0.169,-0.085,-0.179,-0.025,-0.023,-0.008,0,0.057,-0.037,-0.06,-0.028
MRPL46 (UniProt Q9H2W6),-0.036,0.039,0.016,0.064,0.03,-0.034,0.05,0.03,-0.023,0.035,0.021,-0.21,0.155,0.036,-0.049
LZTS1 (UniProt Q9Y250),-0.13,0.023,0.056,0.167,-0.266,-1.06 (active),0.087,0.186,-0.02,-0.297,0.04,0.101,-0.143,0.121,0.07
MAPK8 isoform 3 (UniProt P45983),0.051,-0.007,0.054,0.326 (active),0.07,-0.139,0.006,0.093,0.115,-0.062,0.064,-0.395 (active),0.007,0.038,-0.039
LAP3 (UniProt P28838),0.045,-0.006,-0.047,0.016,-0.123,-0.192,-0.008,0.049,0.009,-0.137,0.048,0.082,-0.104,0.104,-0.008
KIF2C (UniProt Q99661),0.013,0.009,-0.021,0.002,0.028,-0.068,0.003,0.035,-0.01,-0.005,0.003,-0.464 (active),0.028,0.012,0.024
MAPK3 (UniProt P27361),0.009,0.272 (active),-0.026,0.141,-0.019,0.016,-0.013,0.022,0.094,-0.003,-0.016,-0.005,0.02,0.038,-0.013
MGAT5 (UniProt Q09328),0.035,0.01,-0.005,0.012,0.002,0.051,-0.02,-0.019,0.022,-0.003,0.054,0.139,-0.014,0.013,0.063
KNSTRN (UniProt Q9Y448),0.012,0.03,-0.048,-0.071,-0.005,0.165,0.033,-0.02,-0.002,-0.01,-0.018,-0.054,0,0.057,0.02
MRPL19 (UniProt P49406),0.001,-0.015,-0.039,-0.004,0.005,-0.055,0.033,0.024,-0.018,-0.044,0,-0.311 (active),0.012,0.027,-0.054
MAPKAPK2 (UniProt P49137),0.032,0.068,-0.043,-0.008,0,0.01,0.032,0.148,0.022,0.008,-0.019,-0.36 (active),0.072,-0.014,0.04
KIF2A isoform 4 (UniProt O00139),0.021,-0.015,-0.022,-0.02,0.042,-0.005,0.015,0.021,0.017,0.006,-0.018,-0.518 (active),0.044,-0.015,-0.006
KIF14 (UniProt Q15058),0.003,0.042,-0.035,0.033,0.007,-0.139,-0.046,0,0.001,-0.024,0.082,-0.286 (active),-0.016,-0.019,-0.055
MCU (UniProt Q8NE86),-0.044,0.012,-0.065,0.072,0.006,-0.054,-0.096,0.011,0.025,-0.085,-0.037,0.04,0,-0.072,-0.016
LPCAT1 (UniProt Q8NF37),-0.039,0.015,-0.084,0.014,-0.045,0.016,0.046,0.008,0.053,0.033,-0.011,0.027,-0.076,-0.026,-0.057
